PI4K2A inh = qHTS for small molecular inhibitors of PI4K2A; Phosphatidylinositol 4-kinase type 2-alpha (Homo sapiens), Q9BTU6; 420,000 tested, 0.13% active; activity change, negative = inhibition, % at 76.9 µM; purified PI4K2A, ADP-Glo luminescence, 1 h; hits give low values; in the data active = activity change below about -50%; inconclusive = mostly about -30% to -49%;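 note: -100% = wells without enzyme as full effect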
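PI4K2A activity was measured by ADP-Glo luminescence: enzyme (4 ug/mL stock) and phosphatidylinositol (1.2 mM stock) in Tris pH 7.5/MgCl2/EGTA/Triton X-100 buffer were reacted with ATP (300 microM stock) for one hour at ambient temperature.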
FBPA coupling cs = qHTS Assay for Inhibitors of Fructose-1,6-bisphosphate Aldolase from Giardia Lamblia: Coupling assay counterscreen; coupling enzyme system counterscreen, AmpLite Red fluorescence; activity change, negative = inhibition, % at 58.2 µM, hits read low; 290,000 tested, 0.67% active; in the data active = activity change below about -30%
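Counterscreen of the coupled detection system alone, without aldolase: glyceraldehyde-3-phosphate coupling enzymes plus AmpLite Red readout. Compounds at 57.5 uM final, 10 min RT preincubation, 20 min RT reaction, fluorescence 525/598 nm.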
rTrxR1 inhibitor = qHTS Assay for Inhibitors of Mammalian Selenoprotein Thioredoxin Reductase 1 (TrxR1): qHTS | Thioredoxin reductase 1, cytoplasmic (Rattus norvegicus), O89049 | recombinant rTrxR1, NADPH fluorescence consumption, selenite substrate | Potency, µM (doses to about 114 µM), for inactives: at the highest dose activity change, negative = inhibition, most hits filed as inhibitors | 390,000 tested, 1% active | AID 588453, 2011; note: potency is the fitted concentration of half-maximal effect; nearly all actives have a fitted effect of over 65% in size
Target sequence (O89049 whole entry, looked up): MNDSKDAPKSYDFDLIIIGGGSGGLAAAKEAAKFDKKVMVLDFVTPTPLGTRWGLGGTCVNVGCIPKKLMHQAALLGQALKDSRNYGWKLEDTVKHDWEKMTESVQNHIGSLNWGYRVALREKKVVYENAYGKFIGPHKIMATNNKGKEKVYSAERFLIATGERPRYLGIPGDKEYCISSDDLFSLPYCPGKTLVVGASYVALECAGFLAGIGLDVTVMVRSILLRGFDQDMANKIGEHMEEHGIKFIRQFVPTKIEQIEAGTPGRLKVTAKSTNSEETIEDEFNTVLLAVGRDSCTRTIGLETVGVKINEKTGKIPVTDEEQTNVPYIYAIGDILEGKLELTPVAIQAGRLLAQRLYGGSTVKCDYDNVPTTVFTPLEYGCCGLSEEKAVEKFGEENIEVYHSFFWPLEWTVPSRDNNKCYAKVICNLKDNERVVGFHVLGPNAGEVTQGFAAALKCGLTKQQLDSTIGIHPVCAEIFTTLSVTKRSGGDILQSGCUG
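Rat TrxR1 (90 nM in the dispensed reagent) was pre-reduced with 400 uM NADPH for 5 min at room temperature, then incubated with compound for 15 min. After 400 uM selenite was added, NADPH fluorescence (Ex 340/Em 450 nm) was followed for 8 min.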
GALK inhibitor = qHTS Assay for Inhibitors of Human Galactokinase (GALK) | P51570 | Purified GALK, Kinase-Glo residual ATP luminescence | Potency, µM (highest dose often 57.5 µM), for inactives: top-dose activity change, negative = inhibition, hits mostly inhibitors | 270,000 tested, 0.007% active | AID 1868, 2009; note: potency is the fitted concentration of half-maximal effect
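Compounds were pin-transferred into ATP buffer (35 uM final), then GALK plus galactose (5 nM, 100 uM final) was added. After 1 h at room temperature, Kinase-Glo Plus was added and luminescence read after 10 min.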
TrxR1 substrate = qHTS Assay for Substrates of Mammalian Selenoprotein Thioredoxin Reductase 1 (TrxR1): qHTS; Thioredoxin reductase 1, cytoplasmic (Rattus norvegicus), O89049; purified TrxR1 substrate turnover, NADPH consumption readout; Potency, µM (series often up to 114 µM), without a hit: top-dose activity change, negative = substrate turnover; 390,000 tested, 0.01% active; AID 588456, 2011; note: potency is the fitted concentration of half-maximal effect; nearly all actives have a fitted effect of over 50% in size
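Rat TrxR1, dispensed at 90 nM, was prereduced with 400 uM NADPH (final) for 5 min at ~22 deg C, then incubated with compound 15 min before 400 uM selenite. A first-read NADPH fluorescence drop versus no-compound background flagged substrates.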
Giardia killer = Small Molecules that selectively kill Giardia lamblia: qHTS; Giardia lamblia trophozoite viability; activity change, % at 7.66 µM, hits read low; 340,000 tested, 0.15% active; AID 540267, 2011; in the data active = activity change below about -80%; inconclusive = between about -30% and that limit;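 note: parasites exposed to compound for two days anaerobically before the ATP read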
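Luminescence from cellular ATP indicates surviving trophozoites (100 cells/well) following 48 hrs anaerobic compound treatment at 37 deg C; signal develops 15-30 min at room temperature.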
Active calls of the source: *; ? = inconclusive; . = not tested or not shown; ! = a repeat was not active; [ ] = remark or other dose. Sampled rows, rich in hits. Any-hit rate of the full collection: about 1.5%. Unless noted, calls come from the whole dose curve; as a rule, active = well fitted curve in the direction sought with a large enough effect; inconclusive = small, poorly fitted or top-dose-only effect, or another doubt; inactive = no such curve, though single readings can be large; an effect the other way counts as inactive or inconclusive. Unless noted, % is set by controls: 0 for no effect and ±100 for the full control effect.

SMILES	PI4K2A inh	FBPA coupling cs	rTrxR1 inhibitor	GALK inhibitor	TrxR1 substrate	Giardia killer
CC(C)(C)CC(C)(C)N=C1Nc2ccc(Cl)cc2N[C@]12C[C@H]1CCCC(=O)N3CC[C@@H](C2)[C@@H]13	.	.	-7%	.	-3%	.
Cc1ccc(N=Cc2c(O)ccc3ccccc23)cc1F	3	-47*	-18%	.	-18%	-11
CCCCCCCN(C(=O)CCl)c1ccccc1C	-6	-2	79µM*	0%	0%	-5
CCOc1cc2[nH]c(=O)n(CCCCC(=O)N3CCN(c4ccc(OC)cc4)CC3)c(=O)c2cc1OCC	-3	.	12%[57.1 µM]	.	4%[57.1 µM]	.
COc1ccc(OC)c(CCNC(=O)CSc2ccsc2[N+](=O)[O-])c1	-8	-2	?	-3%	-1%	?
O=C(NNc1cc(N2CCOCC2)nc(N2CCOCC2)n1)c1ccc([N+](=O)[O-])cc1	?	-54*	18%[57.1 µM]	?	-18%[57.1 µM]	-2
O=[N+]([O-])c1cc(Br)c(Nc2ccccc2)c([N+](=O)[O-])c1	17	1	11µM*	.	-1%	11
C=CCN1c2ccc(Br)cc2C(=O)CS1(=O)=O	1	.	7.1µM*	.	4%	-15
Nc1cc2nn(-c3ccccc3)nc2cc1Cl	-8	-44*	-81%[57.1 µM]	0%	12%	3
O=C(CCNc1cccc(C(F)(F)F)c1)c1ccco1	9	-2	?	-2%	-1%[57.1 µM]	-23
CCOc1cc(N2CCOCC2)c(OCC)cc1NC(=O)COC(=O)C1CCCN1S(=O)(=O)c1ccccc1F (centres undefined)	-2	.	17%	.	6%	-8
Cc1cc(NC2=CC(=O)C(=O)c3ccccc32)no1	-25	.	10%[11.4 µM]	.	-6%[11.4 µM]	10
O=C(CCc1ccccc1-c1ccccc1CCNC(=O)c1ccc(F)c(F)c1)NCc1ccccc1	3	.	.	.	.	.
CCc1cc(=O)oc2c(CN3CCN(C)CC3)c(O)ccc12	-20	-1	79%[57.1 µM]	-2%	536%[57.1 µM]	4
O=c1/c(=C/c2ccccn2)sc2nc3ccccc3n12	-3	0	2%	9%	-7%	-4
COc1ccc(C2Nc3ccccc3-c3nnc(SC)nc3O2)cc1C (centres undefined)	1	.	3%	.	-1%	.
S=C(Nc1cccnc1)Nc1cccc2cnccc12	-16	-37*	6%[57.1 µM]	-2%	-19%[57.1 µM]	-7
Cc1ccc(-n2c(CCC(=O)O)ccc2-c2cccs2)cc1	8	4	?	-4%	8%	-13
O=C(NCSc1ccccc1)c1ccccc1	-4	.	34%	.	1%	7
CCN1CCCCC(NC(=O)c2ccc(F)c(F)c2)C1=O (centres undefined)	2	.	.	.	.	.
O=C(CN(C(=O)Cn1nnc(-c2cccs2)n1)c1ccc2c(c1)OCCO2)NCc1ccccc1	1	-5	2%[57.1 µM]	-3%	-6%	19
C[n+]1cccc2cccc([O-])c21	?	-45*	-8%	?	-12%	17
CN(C)c1ccc(NC2=C([N+](=O)[O-])CS(=O)(=O)C2)cc1	-63*	-24	?	-3%	-14%	-13
O=C(NCCc1ccccc1)C(c1cccs1)N(C(=O)CCl)c1ccc(Cl)cc1 (centres undefined)	46	0	3.2µM*	-3%	2%	3
CCSc1ncc(Cl)c(C(=O)Nc2ccc(S(N)(=O)=O)cc2)n1	-6	0	-4%	2%	-5%	2
SMILES	PI4K2A inh	FBPA coupling cs	rTrxR1 inhibitor	GALK inhibitor	TrxR1 substrate	Giardia killer
CCOC(=O)c1cc(OC(=O)c2cccs2)n(-c2ccccc2)n1	4	3	22µM*	-4%	4%	-19
O=C(CCNc1ccc(F)cc1)c1ccco1	4	-10	11µM*	0%	-4%	-19
COc1cccc(-n2cc(C(=O)Nc3cc(OC)c(OC)c(OC)c3)c3ccccc3c2=O)c1	0	.	9%	.	10%	.
CCCCN1CC[C@H]2C=CC[C@@H](C(=O)NC3CCCCC3)[C@H]2C1=O	.	.	7%	.	-1%	.
COc1cc(Cl)cc2c1Sc1ccccc1/C2=C/CCN(C)C	6	0	?	-3%	-5%	-1
O=C(O)c1cc2ccc(O)cc2oc1=O	-5	.	.	.	.	.
COc1ccc(CNC(=O)CN2N=C(c3ccccc3)CCC2=O)c(OC)c1	-9	.	-10%[57.1 µM]	.	-4%[57.1 µM]	.
N#Cc1c(N2CCCC2)nc(N)c2c(N)nc(N3CCCC3)cc12	?	-36*	23%	?	80%	-6
Cc1ccc(-c2nc3n(n2)Cc2ccccc2-3)cc1	?	-12	-11%	6%	-11%	?
CCCn1nc([N+](=O)[O-])c(C(C#N)c2nc3ccccc3o2)c(Cl)c1=O (centres undefined)	-11	1	11µM*	-3%	-15%	-12
COc1cc(C/C=C/c2ccccc2)c(OC)cc1O	.	-51*	.	.	.	.
Cc1nn(-c2ccccc2)c(C)c1C(=O)OCC(=O)NCc1ccco1	-3	1	56µM*	1%	4%	9
COc1cccc(NC(=O)CN(C)CC(=O)c2c(C)[nH]c3ccccc23)c1	1	.	79µM*	.	-2%	-10
O=C(O)[C@H](O)[C@@H](O)[C@H](O[C@@H]1O[C@H](CO)[C@H](O)[C@H](O)[C@H]1O)[C@H](O)CO	-4	.	.	.	.	.
Cn1nc(-c2ccc(Cl)cc2)nc2c(=O)n(C)c(=O)nc1-2	.	-76*	?	1.1µM*	18µM*	-103*
O=C(NCN1CCc2ccccc2C1)c1cnccn1	7	1	20µM*	6%	-4%	-9
CC[C@@]1(c2ccc(C)cc2)C(=O)N(C(=O)OC)N1C(=O)OC	1	.	.	.	.	.

Compound activity from PubChem BioAssay.
